Here are results for 17 compounds from PubChem BioAssay (NCATS).

Results filed as inconclusive are left out. Active and inactive are the calls of the source. The call rests on the fitted dose curve; in most records, active means well fitted inhibition curve with a large enough effect; inconclusive means small, poorly fitted or top-dose-only effect; inactive means flat fitted curve, though single readings scatter.

Test in all cases: qHTS profiling for inhibitors of Plasmodium falciparum proliferation (AID 504749); further: nearly all actives have a fitted effect of over 60% in size
Common to all, as to details: P. falciparum in erythrocytes, SYBR Green DNA, 72 h; series mostly up to 28.7 µM
(qHTS replaces the single test concentration by a dilution series.)

The subject of one test is AA1029. The method, boiled down: (§1)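 Fluorescence of SYBR Green-bound parasite DNA, read at 485/535 nm, served as the growth measure. Infected erythrocytes were cultured with compound 72 h; artemisinin (0.29 uM) and DMSO wells defined the normalization range.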
A further test deals with AS120. The method, boiled down: as §1
In another test the test system is C2A. The method, boiled down: as §1
The next test concerns CP185. A digest of the protocol:
as §1

A further test has as its system CP192. A digest of the protocol:
as §1

The test system of a further test is CP194. The method, boiled down: as §1
The test system of another test is ATS189. A digest of the protocol: as §1
For the next test, the system named is ATS95. The method, boiled down:
as §1

A further test has as its system CP191. A digest of the protocol:
as §1

The next test relates to CP201. A digest of the protocol: as §1
Potency means the concentration at half of the fitted maximal effect.

Regarding `N#CC(C#N)=Cc1cc(O)c(O)c(O)c1`, the Potency in the test with AA1029 is 12.6 µM (active); in the test on AS120 it was 8.91 µM (active); in the test with C2A it was 10 µM (active); in the test on CP185, 8.91 µM (active); in the test with CP192, 13.5 µM (active); in the test with CP194, 15.1 µM (active).
For `O=[N+]([O-])c1ccc(F)c([N+](=O)[O-])c1`, the Potency result with AA1029, with AS120, in the test on ATS189, in the test on ATS95, in the test with C2A and in the test with CP185 was “inactive” each time. For the same compound, the Potency entry with CP191, in the test with CP192, in the test with CP194 and with CP201 was “inactive” each time.
For `[Cl-].[Cl-].[Hg+2]`, the Potency entry with CP191 and in the test with CP192 was “inactive” throughout.
With `CN1[C@@H]2CC[C@H]1CC(OC1c3ccccc3CCc3ccccc31)C2` (stereo partly drawn), the Potency in the test with AA1029 was 3.55 µM (active); in the test with AS120, 3.55 µM (active); with CP191, 2.51 µM (active). The Potency entry in the test on CP192 and with CP201 was “inactive” in each case.
In the case of `O=Cc1ccco1`, the Potency result in the test on AA1029, in the test on ATS189, in the test on ATS95, with C2A, in the test with CP185 and in the test on CP191 was “inactive” each time. Besides, the Potency entry with CP192, with CP194 and in the test with CP201 was “inactive” in each case.
With `O=C1CC[C@@]2(O)C3Cc4ccc(O)c5c4C2(CCN3CC2CC2)[C@H]1O5` (stereo partly drawn), the Potency result with AA1029, in the test with AS120, in the test on ATS189, with ATS95, in the test with C2A and with CP185 was “inactive” each time. Further, the Potency result with CP191, in the test with CP192, in the test on CP194 and in the test on CP201 was “inactive” throughout.
Consider `O=C1CN=C(c2ccccc2)c2cc(Cl)ccc2N1CC1CC1`, for which the Potency entry in the test with AA1029, in the test on ATS189, with ATS95, in the test on C2A, in the test with CP185 and in the test with CP191 was “inactive” throughout. In addition, the Potency entry in the test with CP192, in the test with CP194 and with CP201 was “inactive” throughout.
For the compound `F/C(COc1ccc2c(c1)[nH]c1ccccc12)=C1/CN2CCC1CC2`, the Potency was 10 µM (active) in the test with AA1029, 4.47 µM (active) in the test on AS120, 11.2 µM (active) in the test on ATS95 and 11.2 µM (active) in the test with CP191. For the same compound, the Potency entry with CP201 was “inactive”.
As to `CCC1(CC)C(=O)NC(=O)N(C)C1=O`, the Potency entry with AA1029, in the test with AS120, with ATS189, with ATS95, in the test on C2A and with CP185 was “inactive” each time. Besides, the Potency result in the test on CP191, with CP192, in the test with CP194 and in the test with CP201 was “inactive” each time.
Consider `CN1C2CCC1CC(OC(c1ccccc1)c1ccc(Cl)cc1)C2` (stereo not drawn), for which the Potency in the test with AA1029 is 11.2 µM (active); in the test with AS120, 11.2 µM (active); with ATS189, 10 µM (active); with ATS95 it was 8.91 µM (active); with C2A, 11.2 µM (active); in the test with CP185, 12.6 µM (active). Moreover, the Potency is 4.47 µM (active) in the test on CP191 and 10.7 µM (active) in the test on CP194.
In the case of `O=C(OCCN1CCCCC1)C(O)(c1ccccc1)c1ccccc1`, the Potency entry in the test with AA1029, in the test on AS120, with ATS189, in the test with ATS95, in the test with C2A and in the test on CP185 was “inactive” in each case. Also, the Potency entry in the test with CP191, in the test on CP192, in the test with CP194 and in the test on CP201 was “inactive” throughout.
For `OC(c1ccccc1)(c1ccccc1)C1CN2CCC1CC2` (stereo not drawn), the Potency result in the test on AS120, in the test with ATS189, in the test with ATS95, in the test on C2A, in the test on CP185 and with CP192 was “inactive” in each case. Besides, the Potency entry with CP194 and in the test with CP201 was “inactive” in each case.
Regarding `CC12NC(Cc3ccccc31)c1ccccc12` (stereo not drawn), the Potency in the test on AA1029 is 11.2 µM (active). In addition, the Potency result in the test with C2A, in the test with CP192 and in the test with CP201 was “inactive” throughout.
Regarding `C[C@@H](Cc1ccccc1)NCCC(c1ccccc1)c1ccccc1`, the Potency entry in the test on ATS189, with C2A, with CP192 and with CP201 was “inactive” throughout.
`CC1CCC(C(C)C)C(OC(=O)c2ccccc2N)C1` (stereo not drawn): the Potency entry in the test on AA1029, in the test on AS120, with C2A, with CP185, in the test with CP191 and in the test with CP192 was “inactive” throughout. For the same compound, the Potency result with CP194 and in the test with CP201 was “inactive” each time.
`S=C=S`: the Potency result in the test with AA1029, with AS120, with ATS189, in the test with ATS95, with C2A and in the test with CP185 was “inactive” in each case. Moreover, the Potency entry with CP191, with CP192, with CP194 and in the test with CP201 was “inactive” throughout.
`O=CC=O`: the Potency entry with AA1029, in the test on AS120, in the test on ATS189, in the test with ATS95, in the test with C2A and in the test on CP185 was “inactive” throughout. Also, the Potency result with CP191, with CP192, with CP194 and with CP201 was “inactive” each time.
